DAX1 inh-1 – inhibitors of DAX1 repression of SF-1 activated StAR promoter. HEK293T StAR-luciferase reporter, SF-1/DAX-1 repression relief. inhibition, % at 6.8 µM. 1.1% of 370,000 active. AID 652010;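 active = inhibition above the mean over all tested compounds plus 3 SD, cut at about 3.6% in these data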;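 note: 0% = DAX-1 cells with DMSO and 100% = cells lacking DAX-1 with DMSO; higher inhibition means more luminescence from relief of DAX-1 repression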
DAX1 inh-2 – NR0B1 (DAX1) inhibition. P51843. HEK293 Gal4-DAX1 luciferase reporter, luminescence. inhibition, % at 6.75 µM. 0.99% of 340,000 active;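 active = inhibition above the mean over all tested compounds plus 3 SD, cut at about 4.2% in these data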;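 note: 0% = DAX1-transfected cells with DMSO and 100% = empty-vector control cells with DMSO; inhibition shows as a rise in luminescence from relieved DAX1 repression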
Target sequence (P51843 207-470 limits assumed): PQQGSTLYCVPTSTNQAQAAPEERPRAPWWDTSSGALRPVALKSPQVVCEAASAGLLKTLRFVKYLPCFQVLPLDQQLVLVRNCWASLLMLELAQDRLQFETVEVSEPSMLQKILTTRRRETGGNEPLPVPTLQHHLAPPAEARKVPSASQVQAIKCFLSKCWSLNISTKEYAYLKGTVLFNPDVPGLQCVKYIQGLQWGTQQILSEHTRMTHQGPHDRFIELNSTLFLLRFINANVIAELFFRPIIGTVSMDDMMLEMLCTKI
hcDAF-12 act – activates DAF-12 receptor from parasite H. contortus; HEK293 hcDAF-12 lit1-tk-luc reporter, luminescence; 0% DMSO, 100% Δ7-dafachronic acid; activation, % at 6.8 µM; 1.4% of 370,000 active;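 active = activation above the mean of all tested compounds plus 3 SD, cut at about 5.5% in these data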;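 note: 100% = response to 3 µM Δ7-dafachronic acid high control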
ssDAF-12 act – activators of S. stercoralis DAF-12 nuclear receptor. HEK293 ssDAF-12/GRIP1 lit1-tk-luc reporter, luminescence; % of 3 µM dafachronic acid response. activation, % at 6.8 µM. 1% of 370,000 active;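 active = activation above the mean over all tested compounds plus 3 SD, cut at about 0.9% in these data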;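 note: 0% = DMSO-only wells and 100% = 3 µM delta7-dafachronic acid wells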
NR1D1 modulator – modulators of human Rev-erb alpha DNA binding. P20393. Rev-erbα–FITC-DNA binding, fluorescence polarization, 90 min. activity, % at 10 µM. 0.79% of 370,000 active. AID 1259318;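 active = activity above about 14%, limit read from the data; passing the limit was not always enough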;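 note: 0% = DMSO wells with 35 nM protein and 100% = DMSO wells with 750 nM protein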
hgDAF-12 ag – agonists of H. glycines DAF-12 nuclear receptor. activation, % at 6.8 µM. HEK293 GAL4-hgDAF12 UAS-luciferase reporter, agonist luminescence; normalized to butyrate control. 1.8% of 370,000 active;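 active = activation above a cutoff set at the mean of all screened compounds plus 3 SD, cut at about 10% in these data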;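 note: 0% = DMSO wells and 100% = sodium butyrate wells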
Active calls of the source: *. Rows were chosen to be rich in hits. Some 4.8% of all compounds tested hit in one or more screens of this group.

Cc1cc(NC(=O)c2cc(-c3ccc(O)cc3)on2)no1 was read as DAX1 inh-1 2, DAX1 inh-2 3, hcDAF-12 act 2, ssDAF-12 act -1, NR1D1 modulator -1 and hgDAF-12 ag 11*.
Screening Cc1cc(/C=N/NC(=O)c2cccs2)c(C)n1-c1ccccc1 returned DAX1 inh-1 -1, DAX1 inh-2 -1, hcDAF-12 act -2, ssDAF-12 act -2, NR1D1 modulator 3 and hgDAF-12 ag -9.
For COc1ccc(NC(=O)c2sc(=O)n(Cc3ccccc3C#N)c2C)cc1OC the results were DAX1 inh-1 -1, hcDAF-12 act -1, ssDAF-12 act -1, NR1D1 modulator -6 and hgDAF-12 ag 0.
Screening Cc1ccc(OCC(=O)Nc2ccccc2F)cc1 returned DAX1 inh-1 2, DAX1 inh-2 6.1*, hcDAF-12 act 4, ssDAF-12 act 0, NR1D1 modulator 2 and hgDAF-12 ag 13*.
For COc1ccc(NC(=O)NCCCN2CCN(c3ccc(F)cc3)CC2)cc1OC the results were DAX1 inh-1 1, hcDAF-12 act -1, ssDAF-12 act -1, NR1D1 modulator -5 and hgDAF-12 ag -1.
`CC(C)(C)OC(=O)N1CCC(N[C@@H](Cc2ccccc2)C(=O)NCCc2c[nH]c3ccccc23)(C(=O)NC2CCCCC2)CC1` gave hcDAF-12 act 1, ssDAF-12 act -2, NR1D1 modulator 2 and hgDAF-12 ag -3.
Screening CCCC(=O)N1CCN(c2ccc(NC(=O)c3ccc(Br)o3)cc2)CC1 returned DAX1 inh-1 0, DAX1 inh-2 0, hcDAF-12 act -2, ssDAF-12 act -1, NR1D1 modulator 0 and hgDAF-12 ag 0.
For Cc1cccc(NC(=O)Nc2c(-c3ccc(C(F)(F)F)cc3)nc3ncccn23)c1 the results were DAX1 inh-1 0, hcDAF-12 act 0, ssDAF-12 act -1, NR1D1 modulator -4 and hgDAF-12 ag 2.
For COC(=O)C(Cc1ccccc1)NC(=O)c1ccc(C)cc1 (stereo unspecified) the results were DAX1 inh-1 0, DAX1 inh-2 -1, hcDAF-12 act 0, ssDAF-12 act 1.3*, NR1D1 modulator -2 and hgDAF-12 ag 7.
For O=C(NC1CCCC1)C(c1ccccc1)N(C(=O)c1csnn1)c1ccccc1F (stereo unspecified) the results were DAX1 inh-1 1, DAX1 inh-2 4.7*, hcDAF-12 act 0, ssDAF-12 act 0, NR1D1 modulator -6 and hgDAF-12 ag -1.
COC(=O)C1CN(Cc2cn(CCC3OCCO3)nn2)CCS(=O)(=O)N1Cc1ccc(F)cc1 (stereo unspecified) was read as DAX1 inh-1 -1, hcDAF-12 act 0, ssDAF-12 act -1, NR1D1 modulator 0 and hgDAF-12 ag -2.
O=C(Nc1ccc(NC(=O)c2cccs2)cc1)c1cccs1 was read as DAX1 inh-1 2, DAX1 inh-2 0, hcDAF-12 act 2, ssDAF-12 act -1, NR1D1 modulator 1 and hgDAF-12 ag 7.
`C/C(=N\NC(=O)c1cc2ccccc2cc1O)c1ccc2c(c1)OCO2` gave DAX1 inh-1 0, DAX1 inh-2 0, hcDAF-12 act -1, ssDAF-12 act -1, NR1D1 modulator 1 and hgDAF-12 ag 0.
For Nc1nc(COC(=O)c2ccco2)nc(Nc2ccccc2)n1 the results were DAX1 inh-1 2, DAX1 inh-2 4, hcDAF-12 act -1, ssDAF-12 act -1, NR1D1 modulator -3 and hgDAF-12 ag 3.
Cc1cc(C)nc(NS(=O)(=O)c2ccc(NC(=O)c3ccc(O)cc3O)cc2)n1 was read as DAX1 inh-1 0, DAX1 inh-2 1, hcDAF-12 act 5.7*, ssDAF-12 act 0, NR1D1 modulator 1 and hgDAF-12 ag 0.
For O=C(NCCSc1ccccc1)c1ccccc1 the results were DAX1 inh-1 3, DAX1 inh-2 3, hcDAF-12 act 5, ssDAF-12 act 0, NR1D1 modulator -4 and hgDAF-12 ag 12*.
`C(/C=C/c1ccccc1)=N/N1CCN(c2ccccc2)CC1` gave DAX1 inh-1 0, DAX1 inh-2 2, hcDAF-12 act -1, ssDAF-12 act 0, NR1D1 modulator 3 and hgDAF-12 ag 0.
Screening O=C(CSc1nc(=O)n2ccccc2n1)NCc1ccccc1 returned DAX1 inh-1 1, DAX1 inh-2 1, hcDAF-12 act 1, ssDAF-12 act -1, NR1D1 modulator 6 and hgDAF-12 ag -1.
`CC1=NN(c2ccccc2)C(=O)C1=Cc1ccccc1` gave DAX1 inh-1 0, DAX1 inh-2 1, hcDAF-12 act -1, ssDAF-12 act -1, NR1D1 modulator -5 and hgDAF-12 ag 1.
For CCn1c(SCC(=O)OC(C)C)nnc1-c1ccccc1OC the results were DAX1 inh-1 1, DAX1 inh-2 2, hcDAF-12 act 4, ssDAF-12 act 1.1*, NR1D1 modulator -6 and hgDAF-12 ag -2.
Screening COc1cccc(C2CC(c3ccccc3OC)n3ncnc3N2)c1 (stereo unspecified) returned DAX1 inh-1 0, DAX1 inh-2 5.5*, hcDAF-12 act 0, ssDAF-12 act -1, NR1D1 modulator -1 and hgDAF-12 ag 0.
`CC(=O)c1ccc(CCCC(=O)O)cc1` gave DAX1 inh-1 0, DAX1 inh-2 4.9*, hcDAF-12 act 2, ssDAF-12 act -1, NR1D1 modulator 3 and hgDAF-12 ag -2.
COC(=O)C1=C(C)N(Cc2cccc(C(F)(F)F)c2)C(=NCc2ccc(OC)cc2)NC1c1ccccc1 (stereo unspecified) was read as DAX1 inh-1 0, hcDAF-12 act 1, ssDAF-12 act -1, NR1D1 modulator 8 and hgDAF-12 ag 3.
`O=C(Nc1nc2ccccc2[nH]1)c1ccc(Cl)cc1` gave DAX1 inh-1 1, DAX1 inh-2 -3, hcDAF-12 act 5.8*, ssDAF-12 act 0, NR1D1 modulator 2 and hgDAF-12 ag 10.
For COCCN(C(=O)CSc1nc2ccccc2s1)c1c(N)n(Cc2ccccc2)c(=O)[nH]c1=O the results were DAX1 inh-1 1, DAX1 inh-2 3, hcDAF-12 act 6.5*, ssDAF-12 act 0, NR1D1 modulator -13 and hgDAF-12 ag 1.
For CCCc1cc(=O)n2[nH]c(-c3ccc(C)cc3)cc2n1 the results were DAX1 inh-1 4.0*, DAX1 inh-2 2, hcDAF-12 act 2, ssDAF-12 act 0, NR1D1 modulator 2 and hgDAF-12 ag 6.
Screening C/C(=N/NC(=O)c1cccs1)c1cccc(NC(=O)C2CC2)c1 returned DAX1 inh-1 4.2*, DAX1 inh-2 1, hcDAF-12 act 5, ssDAF-12 act 0, NR1D1 modulator -1 and hgDAF-12 ag 13*.
COc1ccc(NC(=O)c2sc3nc(C)nc(N4CCN(c5ccccn5)CC4)c3c2C)cc1Cl was read as DAX1 inh-1 1, DAX1 inh-2 0, hcDAF-12 act -2, ssDAF-12 act -1, NR1D1 modulator 18 and hgDAF-12 ag 1.
For COc1ccc(C(=O)C(C)OC(=O)COc2ccccc2)cc1 (stereo unspecified) the results were DAX1 inh-1 3.8*, DAX1 inh-2 0, hcDAF-12 act 0, ssDAF-12 act -1, NR1D1 modulator -2 and hgDAF-12 ag -3.

Assay outcomes from PubChem.
